# Records with an inconclusive call do not appear. Entries that show only a call come without a potency. Unmarked numbers belong to inactive results. Calls of active or inactive are those of the source. Calls follow the shape of the dose curve; as a rule, active = well fitted activation curve with a large enough effect in the repeat runs; inconclusive = weak or mixed curves; inactive = flat fitted curve, though single readings scatter.
# Assay: A CellTox Green Cytotoxicity Assay to monitor cytotoxicity in HepG2 cells - 8 hour (AID 1224890); also: nearly all actives have a fitted effect of over 45% in size
# Conditions: CellTox Green fluorescence; series mostly up to 76.8 µM
# Source text: National Center for Advancing Translational Sciences [NCATS]
# NIH Chemical Genomics Center [NCGC]
# U.S. Environmental Protection Agency [EPA]
# National Institutes of Environmental Health Sciences [NIEHS]
# National Toxicology Program [NTP]
# Cell-based models are critical for drug discovery. Determining the natural cytotoxic effects resulting from test compounds is an essential research activity. A CellTox Green Cytotoxicity Assay to monitor cytotoxicity in real time of continues cell culture during 40 hours of the compound treatment was used to screen Tox21 10K library compounds in HepG2 cells. CellTox Green Cytotoxicity Assay is a nonlytic, homogeneous, biofluorescent method to measure cytotoxicity in cell culture after experimental manipulation. The assay system uses a proprietary asymmetric cyanine dye that is excluded from viable cells but preferentially stains the dead cell's DNA. […] Viable cells produce no appreciable increases in fluorescence. Therefore, the fluorescence signal produced by the binding interaction with dead cell DNA is proportional to cytotoxicity.
# The mixture of HepG2 cell suspension and reagents were dispensed at 600cells/6 ul/well in 1536-well tissue culture treated black solid bottom plates using a Multidrop dispenser. After the assay plates were incubated at a 37 C/5% CO2 incubator for 5 hours, 23 nL of compounds dissolved in DMSO, positive and negative controls was transferred to the assay plate by a pintool work station. The plates were incubated at 37 C for 40 hours. The fluorescence intensity were measured at 0h, 8h, 16h, 24h, 32h and 40h time points using ViewLux plate reader during compound treatment.
Compound,Potency,cytotoxicity increase
COC(=O)c1ccccc1Cl,inactive,–
Cc1ccccc1C#N,inactive,–
C/C=C/C(=O)CCCC,inactive,–
COc1cc(OC)cc(OC)c1,inactive,–
CC12CCCC=C1C(=O)OC2=O (stereo not given),inactive,–
CCCC(=O)OC,inactive,–
CCCCc1ccc(Cl)cc1,inactive,–
O=C[C@@H](O)[C@H](O)[C@H](O)CO,inactive,–
CC1=C(O)C(=O)CO1,inactive,–
NNC(=O)OCc1ccccc1,inactive,–
COCc1nnc(-c2ccc[n+]([O-])c2)n1-c1c(Cl)c(Cl)cc2[nH]c(=O)c(=O)[nH]c12,inactive,–
CC/C=C\CCCCCCCCCCOC(C)=O,inactive,–
CC(CC(=O)Cl)CC(C)(C)C (stereo not given),inactive,–
CCCCCCCCCCCCCCCC(=O)OC,–,-16.6% [at 15.8 µM]
NCC1CCC(C(=O)Oc2ccc(CCC(=O)O)cc2)CC1 (stereo not given),inactive,–
CN(C)c1cc(NC(=O)CNC(C)(C)C)c(O)c2c1C[C@H]1C[C@H]3[C@H](N(C)C)C(=O)C(C(N)=O)=C(O)[C@@]3(O)C(=O)C1=C2O,inactive,–
CCOC(=O)c1ccc(N(C)C)cc1,inactive,–
Cc1cc(N)no1,inactive,–
CC(=O)O[C@@H]1CC2C3CCc4cc(OC(=O)c5ccccc5)ccc4C3CCC2(C)[C@H]1OC(C)=O (stereo not given in full),inactive,–
CCCCNCC,inactive,–

Compound,Potency,cytotoxicity increase
C=CC(=O)OCC[N+](C)(C)C,inactive,–
O=C(c1ccccc1)c1cccc(O)c1,inactive,–
COc1cc2nc(N3CCN(C(=O)C4CCCO4)CC3)nc(N)c2cc1OC (stereo not given),inactive,–
Nc1ccc(C(=O)NCC(=O)O)cc1,inactive,–
O=C(O)Cc1c(Cl)ccc(Cl)c1Cl,inactive,–
CC1(C)C(=O)C(C)(C)C1=O,inactive,–
CC(=O)Oc1ccc(C(C)=O)cc1,inactive,–
COc1cc(C(=O)NC2CCCNC2)cc(OC)c1OC (stereo not given),inactive,–
Cc1ccc(S(=O)(=O)NC(=O)NN2CC3CCCC3C2)cc1 (stereo not given),inactive,–
CC(C)=CCC/C(C)=C\C#N,inactive,–
O=S(=O)(O)c1ccc(Cl)cc1,inactive,–
CC(O)C(CO)C(C)O (stereo not given),inactive,–
Cc1cccc(N)n1,inactive,–
C=CCON/C(CCC)=C1\C(=O)CC(C)(C)C(C(=O)OC)=C1O,inactive,–
C[C@]12C=CC(=O)C=C1[C@@H](F)C[C@@H]1[C@@H]2[C@@H](O)C[C@@]2(C)[C@H]1CC[C@]2(O)C(=O)CO,inactive,–
NNC(=O)CCCCC(=O)NN,inactive,–
COc1ccc(Cl)cc1C,inactive,–
CCCCCCCCCCCCCCCC/C=C/C1CC(=O)OC1=O (stereo not given),inactive,–
CC(C)OCCO,inactive,–
CC(C)C[P+](C)(CC(C)C)CC(C)C,inactive,–

# Source: PubChem BioAssay (Tox21)
